What all share (test): Euclidean distance of Cell Painting phenotypic profile (signed KS, 77 features) to DMSO centroid (dimensionless distance); 5 or 10 uM (library dependent); higher = stronger phenotypic change vs DMSO (phenoactivity)
Conditions in all cases: 48 h

In test [1] the test system is 786-O. The gist of the method:
(§1)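 Library compounds were applied at 10 or 5 uM, depending on the library, with 0.1% DMSO final, for 48 h to five cancer lines and a healthy fibroblast line. After staining, cells were imaged confocally at 20X across 9 fields per well, and Harmony extracted 77 features, each scored as a signed Kolmogorov-Smirnov statistic against vehicle wells on the same plate. Phenoactivity is the Euclidean distance between each profile and the median vehicle profile, with profiles first plate-position corrected, correlation-weighted and averaged over replicates at the top dose.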

Test [2] has as its system A549. The method, boiled down: as §1
The subject of test [3] is DU145. The gist of the method: as §1
Test [4] concerns FB. The method, boiled down: as §1
Test [5] has as its system HEPG2. The gist of the method: as §1
Test [6] concerns OVCAR4. The method, boiled down: as §1

For 23 compounds, Euclidean distance results are on record in the supplement of paper PMC10127200.

SMILES strings stand for the structures. Structures can show the parent of a compound that is named as a salt.

As for `CCC(=O)N1CC[C@H](Nc2ncnc3c2CN(c2cnc(OC)c(C(F)(F)F)c2)CC3)C1` [leniolisib(CDZ 173)], the Euclidean distance stood at 1.06 in test [1]; 1.1 in test [2]; 1.67 in test [3]; 1.76 in test [4]; 0.969 in test [5]; 1.59 in test [6].
As for `C[C@H]1O[C@H](O[C@H]2[C@H](O)[C@@H](O)[C@@H](O[C@H]3[C@H](O)[C@@H](O)C(O)O[C@@H]3CO)O[C@@H]2CO)[C@H](O)[C@@H](O)[C@@H]1N[C@H]1C=C(CO)[C@@H](O)[C@H](O)[C@H]1O` (stereo partly drawn) [Acarbose], the Euclidean distance in test [1] is 1.5; in test [2] it was 1.91; in test [3] it was 1.47; in test [4] it was 1.59; in test [5], 0.847; in test [6], 1.46.
Regarding `C=CC(=O)Nc1cc(Nc2nccc(-c3cn(C4CC4)c4ccccc34)n2)c(OC)cc1N(C)CCN(C)C`, the Euclidean distance in test [1] was determined as 5.66; in test [2] it was 5.01; in test [3], 3.44; in test [4], 2.32; in test [5] it was 2.67; in test [6], 1.92.
As for `CC(=O)OCC(=O)[C@H]1CC[C@H]2[C@@H]3CCC4=CC(=O)CC[C@]4(C)[C@H]3CC[C@]12C` [Deoxycorticosterone acetate], the Euclidean distance was determined as 0.997 in test [1]; 0.852 in test [2]; 0.854 in test [3]; 1.02 in test [4]; 0.569 in test [5]; 1.51 in test [6].
For the compound `O=C(O)[C@@H]1CCCN1` [L-Proline], the Euclidean distance in test [1] was determined as 1.26; in test [2], 0.98; in test [3] it was 1.37; in test [4], 1; in test [5], 0.823; in test [6], 0.766.
Turning to `O=C(OCCOCCO)c1ccccc1Nc1cccc(C(F)(F)F)c1` [Etofenamate], the Euclidean distance in test [1] was 0.974; in test [2], 0.683; in test [3] it was 1.59; in test [4] it was 1.79; in test [5], 0.744; in test [6], 0.722.
For the compound `COc1cc(C2Oc3cc([C@H]4Oc5cc(O)cc(O)c5C(=O)[C@@H]4O)ccc3OC2CO)ccc1O` (stereo partly drawn) [Silibinin], the Euclidean distance in test [1] came out at 0.696; in test [2], 1.28; in test [3] it was 0.646; in test [4], 0.713; in test [5] it was 0.547; in test [6], 0.847.
As for `Cn1cc(-c2cnn3c(N)c(Br)c([C@@H]4CCCNC4)nc23)cn1`, the Euclidean distance in test [1] amounted to 2.18; in test [2], 1.1; in test [3] it was 1.19; in test [4] it was 2.96; in test [5], 1.35; in test [6], 2.36.
Consider `CN(C)CCCOc1nn(Cc2ccccc2)c2ccccc12` [Benzydamine HCl], for which the Euclidean distance in test [1] worked out at 1.26; in test [2], 0.962; in test [3], 1.75; in test [4] it was 1.24; in test [5], 0.87; in test [6] it was 1.33.
For the compound `C[C@H](N)[C@H](O)c1cccc(O)c1` [Metaraminol Bitartrate], the Euclidean distance in test [1] stood at 0.87; in test [2], 0.731; in test [3] it was 0.8; in test [4], 1.26; in test [5] it was 0.768; in test [6] it was 0.946.
For `NCCc1c[nH]cn1` [Histamine], the Euclidean distance in test [1] is 1.05; in test [2] it was 1.15; in test [3] it was 1.33; in test [4] it was 1.24; in test [5], 1.08; in test [6], 1.27.
`CC(COc1ccccc1)N(CCCl)Cc1ccccc1` (stereo not drawn) [Phenoxybenzamine HCl]: the Euclidean distance in test [1] was determined as 1.48; in test [2], 0.892; in test [3] it was 1.06; in test [4] it was 0.978; in test [5] it was 0.778; in test [6], 1.55.
`CCCCOC(=O)c1ccc(O)cc1` [Butylparaben]: the Euclidean distance in test [1] was 1.05; in test [2], 1.03; in test [3] it was 1.11; in test [4] it was 1.03; in test [5] it was 0.462; in test [6], 1.66.
With `CC(C)NC(=N)NC(=N)Nc1ccc(Cl)cc1` [Proguanil], the Euclidean distance in test [1] stood at 1.21; in test [2] it was 1.28; in test [3], 0.798; in test [4], 0.927; in test [5] it was 0.823; in test [6], 1.25.
Consider `Nc1nc(=O)[nH]cc1F` [Flucytosine], for which the Euclidean distance in test [1] came out at 1.25; in test [2], 1.12; in test [3] it was 0.998; in test [4], 1.16; in test [5], 0.392; in test [6], 0.975.
Consider `C=C1/C(=C\C=C2/CCC[C@]3(C)[C@@H]([C@H](C)/C=C/[C@@H](O)C4CC4)CC[C@@H]23)C[C@@H](O)C[C@@H]1O` [Calcipotriene], for which the Euclidean distance in test [1] was found to be 0.625; in test [2], 1.01; in test [3], 0.941; in test [4], 2.13; in test [5] it was 0.91; in test [6] it was 1.51.
Take `C[C@H]1COc2c(N3CCN(C)CC3)c(F)cc3c(=O)c(C(=O)O)cn1c23` [Levofloxacin hydrate]: the Euclidean distance in test [1] was 1.06; in test [2] it was 0.678; in test [3], 1.07; in test [4], 1.25; in test [5] it was 0.54; in test [6], 1.57.
Consider `CC(C)(C)NCC(O)COc1cccc2c1CCC(=O)N2` (stereo not drawn) [Carteolol HCl], for which the Euclidean distance in test [1] was 1.14; in test [2], 0.612; in test [3], 0.836; in test [4], 1.22; in test [5], 0.541; in test [6], 2.01.
For the compound `COc1ccc(CC2c3cc(OC)c(OC)cc3CC[N+]2(C)CCC(=O)OCCCCCOC(=O)CC[N+]2(C)CCc3cc(OC)c(OC)cc3C2Cc2ccc(OC)c(OC)c2)cc1OC` (stereo not drawn) [Atracurium Besylate], the Euclidean distance in test [1] came to 1.83; in test [2], 0.711; in test [3], 1.16; in test [4], 0.918; in test [5] it was 1.14; in test [6], 1.51.
Consider `C[C@]12CCC(=O)C=C1CC[C@@H]1[C@@H]2C(=O)C[C@@]2(C)[C@H]1CC[C@]2(O)C(=O)CO` [Cortisone], for which the Euclidean distance in test [1] amounted to 1.73; in test [2], 0.941; in test [3], 1.11; in test [4], 1.27; in test [5], 0.411; in test [6], 1.
As to `CCOC(=O)CCC(=O)O[C@H]1[C@H](O[C@@H]2[C@@H](C)[C@H](O[C@H]3C[C@@](C)(OC)[C@@H](O)[C@H](C)O3)[C@@H](C)C(=O)O[C@H](CC)[C@@](C)(O)[C@H](O)[C@@H](C)C(=O)[C@H](C)C[C@@]2(C)O)O[C@H](C)C[C@@H]1N(C)C` [Erythromycin Ethylsuccinate], the Euclidean distance in test [1] is 1.09; in test [2], 0.82; in test [3], 1.09; in test [4], 1.04; in test [5], 0.715; in test [6] it was 1.3.
Turning to `CC(C)(C)C(=O)C(Oc1ccc(Cl)cc1)n1ccnc1` (stereo not drawn) [Climbazole], the Euclidean distance was 0.898 in test [1]; 0.838 in test [2]; 0.641 in test [3]; 1.02 in test [4]; 0.579 in test [5]; 1.29 in test [6].
Regarding `CCOC(=O)C1=C(C)NC(C)=C(C(=O)OCC)C1c1ccccc1/C=C/C(=O)OC(C)(C)C` [Lacidipine], the Euclidean distance in test [1] is 0.955; in test [2], 0.916; in test [3], 1.62; in test [4], 1.14; in test [5], 0.707; in test [6] it was 1.15.
